Measured values published in PubChem BioAssay (NCATS).
Several values for one entry are separate records, joined by “and”; a condition that tells them apart may be missing. Identical values can stand only once. Records with an inconclusive call do not appear. Entries that show only a call come without a potency. Activity calls are given as the source filed them. The call rests on the fitted dose curve; in most records, active means well fitted curve in the direction sought with a large enough effect; inconclusive means small, poorly fitted or top-dose-only effect, or another doubt; inactive means no such curve, though single readings can be large; an effect the other way counts as inactive or inconclusive.

Experiments:
[1] = qHTS of pediatric cancer cell lines to identify multiple opportunities for drug repurposing: Primary screen for LAN-5 cells (AID 1347100); further: potency means the concentration at half of the fitted maximal effect
Method in brief: (§1)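 Viability after 48 h compound treatment at 37C, 500-1,000 cells/well, read as ATP luminescence with CellTiter-Glo. Primary screens used 11-point (MIPE, 0.78 nM-46 µM) or 8-point (NPC, 0.59 nM-46 µM) final concentrations; follow-up screens used 11-point dilutions.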

[2] = qHTS of pediatric cancer cell lines to identify multiple opportunities for drug repurposing: Primary screen for BT-12 cells (AID 1347101); further: nearly all actives have a fitted effect of over 25% in size; further: potency means the concentration at half of the fitted maximal effect
Method in brief: (§2)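 Cells (500-1,000/well) rested 5 h, then received compounds for 48 h; metabolically active cells were measured by CellTiter-Glo luminescence. Final concentrations spanned up to 46 µM (MIPE, 11-point) or 0.59 nM-46 µM (NPC, 8-point) in primary screens, 11-point in follow-ups.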

[3] = qHTS of pediatric cancer cell lines to identify multiple opportunities for drug repurposing: Primary screen for Rh18 cells (AID 1347102); further: nearly all actives have a fitted effect of over 65% in size; further: potency means the concentration at half of the fitted maximal effect
Method in brief: as §1

[4] = qHTS of pediatric cancer cell lines to identify multiple opportunities for drug repurposing: Primary screen for OHS-50 cells (AID 1347103); further: nearly all actives have a fitted effect of over 40% in size; further: potency means the concentration at half of the fitted maximal effect
Method in brief: as §2

[5] = qHTS of pediatric cancer cell lines to identify multiple opportunities for drug repurposing: Primary screen for RD cells (AID 1347104); further: nearly all actives have a fitted effect of over 55% in size; further: potency means the concentration at half of the fitted maximal effect
Method in brief: (§3)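 Cells seeded at 500-1,000 cells/well in growth media, rested 5 hours at 37 degrees C, 5% CO2, then dosed; MIPE compounds at 11-point (from 0.78 nM) and NPC at 8-point (from 0.59 nM) final concentrations. Viability by CellTiter-Glo luminescence after 48 hours.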

[6] = qHTS of pediatric cancer cell lines to identify multiple opportunities for drug repurposing: Primary screen for MG 63 (6-TG R) cells (AID 1347105); further: nearly all actives have a fitted effect of over 50% in size; further: potency means the concentration at half of the fitted maximal effect
Method in brief: as §3

[7] = qHTS of pediatric cancer cell lines to identify multiple opportunities for drug repurposing: Primary screen for control Hh wild type fibroblast cells (AID 1347106);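 further: series mostly up to about 46 µM; a drop in luminescence marks cytotoxicity and a rise apparent proliferation; nearly all actives have a fitted effect of over 55% in size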
Method in brief: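 Cells (500-1,000/well) in growth media were settled 5 h at 37 degrees C, then given compounds for 48 h. Viability was read as CellTiter-Glo luminescence. Primary runs used MIPE at 11 points (0.78 nM-46 µM) and NPC at 8 points (0.59 nM-46 µM); follow-ups used 11 points.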

[8] = qHTS of pediatric cancer cell lines to identify multiple opportunities for drug repurposing: Primary screen for Rh30 cells (AID 1347107); further: series mostly up to about 46 µM; nearly all actives have a fitted effect of over 75% in size
Method in brief: as §1

[9] = qHTS of pediatric cancer cell lines to identify multiple opportunities for drug repurposing: Primary screen for Rh41 cells (AID 1347108); further: nearly all actives have a fitted effect of over 70% in size; further: potency means the concentration at half of the fitted maximal effect
Method in brief: as §3

[10] = qHTS of pediatric cancer cell lines to identify multiple opportunities for drug repurposing: Confirmatory screen for A673 cells (AID 1347110);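 further: cells exposed to compound for 48 h before the viability read; nearly all actives have a fitted effect of over 65% in size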; further: potency means the concentration at half of the fitted maximal effect
Method in brief: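 A673 cells seeded at 500-1,000 cells/well, rested 5 h, then dosed; primary MIPE 11-point (0.78 nM to 46 µM), NPC (0.59 nM to 46 µM); confirmatory 11-point. CellTiter-Glo luminescence after 48 h.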

[11] = qHTS of pediatric cancer cell lines to identify multiple opportunities for drug repurposing: Confirmatory screen for DAOY cells (AID 1347114); further: nearly all actives have a fitted effect of over 65% in size; further: potency means the concentration at half of the fitted maximal effect
Method in brief: (§4)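 Viability measured as metabolically active cells via CellTiter-Glo luminescence following 48 hours of compound exposure, 11-point dilutions in confirmatory testing. 500-1,000 cells/well plated 5 hours before dosing; controls were DMSO and 2.3 µM bortezomib.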

[12] = qHTS of pediatric cancer cell lines to identify multiple opportunities for drug repurposing: Confirmatory screen for TC32 cells (AID 1347118);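 further: cells exposed to compound for 48 h before the read; nearly all actives have a fitted effect of over 65% in size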; further: potency means the concentration at half of the fitted maximal effect
Method in brief: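 qHTS, TC32, 48 h drug treatment, CellTiter-Glo luminescence as a proxy for metabolically active cells; primary top concentration 46 µM (MIPE 11-pt, NPC 8-pt); confirmatory 11-pt.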

[13] = qHTS of pediatric cancer cell lines to identify multiple opportunities for drug repurposing: Confirmatory screen for MG 63 (6-TG R) cells (AID 1347119); further: nearly all actives have a fitted effect of over 55% in size; further: potency means the concentration at half of the fitted maximal effect
Method in brief: as §1

[14] = qHTS of pediatric cancer cell lines to identify multiple opportunities for drug repurposing: Confirmatory screen for NB1643 cells (AID 1347109); further: nearly all actives have a fitted effect of over 45% in size; further: potency means the concentration at half of the fitted maximal effect
Method in brief: as §1

[15] = qHTS of pediatric cancer cell lines to identify multiple opportunities for drug repurposing: Confirmatory screen for BT-12 cells (AID 1347112); further: nearly all actives have a fitted effect of over 55% in size; further: potency means the concentration at half of the fitted maximal effect
Method in brief: as §1

[16] = qHTS of pediatric cancer cell lines to identify multiple opportunities for drug repurposing: Confirmatory screen for LAN-5 cells (AID 1347113); further: nearly all actives have a fitted effect of over 65% in size; further: potency means the concentration at half of the fitted maximal effect
Method in brief: as §1

[17] = qHTS of pediatric cancer cell lines to identify multiple opportunities for drug repurposing: Confirmatory screen for NB-EBc1 cells (AID 1347115);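 further: cells exposed to compound for 48 h before the viability read; nearly all actives have a fitted effect of over 45% in size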; further: potency means the concentration at half of the fitted maximal effect
Method in brief: as §1

[18] = qHTS of pediatric cancer cell lines to identify multiple opportunities for drug repurposing: Confirmatory screen for SJ-GBM2 cells (AID 1347116); further: nearly all actives have a fitted effect of over 60% in size; further: potency means the concentration at half of the fitted maximal effect
Method in brief: as §4

[19] = qHTS of pediatric cancer cell lines to identify multiple opportunities for drug repurposing: Confirmatory screen for BT-37 cells (AID 1347117); further: nearly all actives have a fitted effect of over 55% in size; further: potency means the concentration at half of the fitted maximal effect
Method in brief: as §1

[20] = qHTS of pediatric cancer cell lines to identify multiple opportunities for drug repurposing: Confirmatory screen for control Hh wild type fibroblast cells (AID 1347121); further: nearly all actives have a fitted effect of over 70% in size
Method in brief: as §1

SMILES | Potency [1] | Potency [2] | Potency [3] | Potency [4] | Potency [5] | Potency [6] | Potency [7] | Potency [8] | Potency [9] | Potency [10] | Potency [11] | Potency [12] | Potency [13] | Potency [14] | Potency [15] | Potency [16] | Potency [17] | Potency [18] | Potency [19] | Potency [20]
O=S(=O)(O)CCS | inactive | inactive | inactive | inactive | inactive | inactive | inactive | inactive | inactive | inactive | inactive | inactive | 5220 nM (active) | – | – | – | – | – | – | –
CO[C@@]12[C@H](COC(N)=O)C3=C(C(=O)C(C)=C(N)C3=O)N1C[C@@H]1N[C@@H]12 | 335 nM (active) and 1.05 µM (active) | 3.47 µM (active) and 3.06 µM (active) | 18700 nM (active) | 3.85 µM (active) | 18.8 µM (active) and 18.7 µM (active) | 14.8 µM (active) | inactive | – | 13.3 µM (active) and 11.8 µM (active) | 3690 nM (active) | 14700 nM (active) | 465 nM (active) | – | 1040 nM (active) | 16500 nM (active) | 1310 nM (active) | 1310 nM (active) | 16500 nM (active) | 737 nM (active) | –
CCN1CCCC1CNC(=O)c1cc(S(N)(=O)=O)ccc1OC (stereo not given) | inactive | inactive | inactive | inactive | inactive | inactive | inactive | inactive | inactive | – | – | – | – | – | – | – | – | – | – | –
CCc1c2c(nc3ccc(OC(=O)N4CCC(N5CCCCC5)CC4)cc13)-c1cc3c(c(=O)n1C2)COC(=O)[C@]3(O)CC | 1.33 µM (active) and 372 nM (active) | 2.43 µM (active) | 18700 nM (active) | 0.769 µM (active) | – | 21.1 µM (active) and 1.48 µM (active) | inactive | – | – | 1170 nM (active) | – | 465 nM (active) | 1850 nM (active) | 2610 nM (active) | – | 2930 nM (active) | 737 nM (active) | – | 928 nM (active) | inactive
C[C@@H](CN1CC(=O)NC(=O)C1)N1CC(=O)NC(=O)C1 | 4.18 µM (active) | inactive | inactive | inactive | – | inactive | inactive | inactive | inactive | inactive | inactive | inactive | – | inactive | inactive | inactive | inactive | inactive | inactive | inactive
CC(=O)CC(c1ccccc1)c1c(O)c2ccccc2oc1=O (stereo not given) | inactive | inactive | inactive | inactive | inactive | inactive | inactive | inactive | inactive | – | – | – | – | – | – | – | – | – | – | –
Cc1oc(=O)oc1CN1CCN(c2cc3c(cc2F)c(=O)c(C(=O)O)c2n3C(C)S2)CC1 (stereo not given) | inactive | inactive | inactive | inactive | inactive | inactive | inactive | inactive | inactive | – | – | – | – | – | – | – | – | – | – | –
N[C@@H](C(=O)N[C@@H]1C(=O)N2C(C(=O)O)=C(Cl)CS[C@H]12)c1ccccc1 | inactive | inactive | inactive | inactive | inactive | inactive | inactive | inactive | inactive | – | – | – | – | – | – | – | – | – | – | –
CNNCc1ccc(C(=O)NC(C)C)cc1 | inactive | inactive | inactive | inactive | inactive | inactive | inactive | inactive | – | 10400 nM (active) | inactive | – | inactive | – | inactive | inactive | inactive | inactive | inactive | inactive
O=C(O)CCn1c2c(c3ccccc31)C[C@H](NS(=O)(=O)c1ccc(F)cc1)CC2 | inactive | inactive | inactive | inactive | inactive | inactive | inactive | inactive | inactive | – | – | – | – | – | – | – | – | – | – | –
CC(C)OC(=O)C(C(=O)OC(C)C)=C1SC=CS1 | inactive | inactive | inactive | – | inactive | inactive | inactive | inactive | inactive | – | – | – | – | – | – | – | – | – | – | –
O=NN(CCCl)C(=O)NC1CCCCC1 | inactive | inactive | inactive | inactive | inactive | inactive | inactive | inactive | – | inactive | inactive | inactive | inactive | inactive | inactive | – | inactive | – | inactive | inactive
NNC(=O)c1ccncc1 | inactive | inactive | inactive | inactive | inactive | inactive | inactive | inactive | inactive | – | – | – | – | – | – | – | – | – | – | –
C[C@@H]1C[C@H]2[C@@H]3CCC4=CC(=O)C=C[C@]4(C)[C@@]3(Cl)[C@@H](O)C[C@]2(C)[C@@]1(OC(=O)c1ccco1)C(=O)CCl | 10.5 µM (active) | 27.6 µM (active) and 9.68 µM (active) | – | 15.5 µM (active) and 15.3 µM (active) | 8.33 µM (active) | 23.5 µM (active) | inactive | inactive | – | 2610 nM (active) | 10400 nM (active) | 928 nM (active) | – | 369 nM (active) | 5850 nM (active) | 233 nM (active) | – | – | 369 nM (active) | inactive
COc1cc([C@@H]2c3cc4c(cc3[C@H](O)[C@H]3COC(=O)[C@H]23)OCO4)cc(OC)c1OC | 7.5 nM (active) and 1 nM (active) | – | inactive | 30.9 nM (active) and 1 nM (active) | inactive | inactive | inactive | inactive | inactive | 104 nM (active) | 14.7 nM (active) | 73.7 nM (active) | 32.9 nM (active) | 32.9 nM (active) | 52.2 nM (active) | 82.7 nM (active) | – | – | 52.2 nM (active) | inactive
